# This is a sample that favours compounds with a hit; in the whole collection about 0.63% have one here.
# gsp ag: agonists of gsp mutant (McCune-Albright syndrome); gsp mutant cells, cAMP HTRF, 30 min; Potency, µM (series often up to 76.9 µM), without a hit: top-dose activation (cAMP increase), hits mostly activators; 340,000 tested, 0.13% active; AID 624287; active = well fitted activation curve with a large enough effect; inconclusive = small, poorly fitted or top-dose-only effect, or another doubt; inactive = no such curve, though single readings can be large or run the other way; cell line not stated here;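 note: phosphodiesterase inhibitor Ro 20-1724 added with compounds to block cAMP breakdown; potency is the fitted concentration of half-maximal effect; nearly all actives have a fitted effect of over 60% in size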
#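 Cells stably selected in G418 were plated at 2000/well, grown 16-24 hr, then given compounds in DMSO with the PDE inhibitor […] (300 uM solution added) for 30 min at 37C; cAMP was read by HTRF.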
# S-ASM inh: blocks human secretory acid sphingomyelinase | P17405 | placental ASM, HMU-PC fluorogenic substrate, 60 min | Potency, µM (top dose mostly 57.5 µM), without a hit: at the highest dose activity change, negative = inhibition, actives largely listed as inhibitors | 340,000 tested, 0.006% active; active = well fitted inhibition curve with a large enough effect; inconclusive = small, poorly fitted or top-dose-only effect; inactive = no such curve, though single readings can be large or run the other way; note: potency is the fitted concentration of half-maximal effect
#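 HMU-PC0 cleavage (9 uM final) by human placental ASM, 60 min at 37 °C following 10 min compound exposure at RT; stopped at pH 10, fluorescence Ex 386/Em 447 nm.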
# gsp antag: gsp mutant antagonism. Potency, µM (doses to about 76.9 µM), for the others: top-dose activity change, negative = inhibition, most hits filed as inhibitors. 340,000 tested, 0.4% active. gsp-mutant cells, cAMP HTRF, 30 min; calls by dose curve; cell line not stated here;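 note: intracellular cAMP measured with PDE inhibitor Ro 20-1724 present during compound exposure; potency is the fitted concentration of half-maximal effect; % is set by controls: 0 for no effect and ±100 for the full control effect; nearly all actives have a fitted effect of over 65% in size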
#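 HTRF cAMP measurement after 30 min RT detection following 30 min, 37C compound treatment alongside […] (added as 300 uM solution) in G418-selected cells seeded at 2000/well and grown 16–24 h.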
# TSHR antagonist: antagonists of human thyroid stimulating hormone receptor. P16473. TSHR-expressing cells, TSH-stimulated cAMP HTRF, 2 h; stronger effect = lower value. activity change, negative = inhibition, % at 11.5 µM. 330,000 tested, 0.2% active. AID 504810;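 active = activity change below a set negative limit, meaning inhibition stronger than a set level, cut at about -70% in these data; inconclusive = activity change between two set negative limits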; note: % is set by controls: 0 for no effect and ±100 for the full control effect
# Target sequence (P16473 whole entry, looked up): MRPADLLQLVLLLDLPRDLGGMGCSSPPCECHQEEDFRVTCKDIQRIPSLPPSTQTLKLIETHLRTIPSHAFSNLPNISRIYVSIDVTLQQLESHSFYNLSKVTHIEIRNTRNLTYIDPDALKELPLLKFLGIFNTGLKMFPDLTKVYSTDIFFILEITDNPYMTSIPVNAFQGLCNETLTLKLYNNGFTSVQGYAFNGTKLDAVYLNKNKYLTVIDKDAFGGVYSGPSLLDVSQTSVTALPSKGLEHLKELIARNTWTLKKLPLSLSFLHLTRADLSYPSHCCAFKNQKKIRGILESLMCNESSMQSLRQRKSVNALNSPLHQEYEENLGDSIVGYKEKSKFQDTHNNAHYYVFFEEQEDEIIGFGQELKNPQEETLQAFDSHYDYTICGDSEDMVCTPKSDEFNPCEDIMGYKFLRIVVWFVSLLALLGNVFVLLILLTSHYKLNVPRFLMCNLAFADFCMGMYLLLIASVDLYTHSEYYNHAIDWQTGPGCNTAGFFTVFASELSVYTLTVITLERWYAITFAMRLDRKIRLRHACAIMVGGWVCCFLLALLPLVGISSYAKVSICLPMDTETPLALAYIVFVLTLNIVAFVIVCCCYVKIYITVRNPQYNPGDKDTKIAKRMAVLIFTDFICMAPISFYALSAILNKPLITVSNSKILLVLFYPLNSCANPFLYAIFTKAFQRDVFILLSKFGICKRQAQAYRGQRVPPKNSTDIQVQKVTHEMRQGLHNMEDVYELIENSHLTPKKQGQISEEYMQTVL
#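 Inhibition of cAMP made by TSHR-expressing cells under TSH stimulation (4nM final, EC80; 2 h, 37 deg C) is quantified with a one-step lysis HTRF kit, anti-cAMP cryptate versus cAMP-d2.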
# * = called active by the depositor; ? = inconclusive; . = no result shown; [ ] = remark or other dose.
SMILES,gsp ag,S-ASM inh,gsp antag,TSHR antagonist
CCN(CC)S(=O)(=O)c1ccc(N2CCCC2)c(NS(=O)(=O)c2ccc(F)cc2)c1,25µM*,-2%,-4%,16
CC1CCN(S(=O)(=O)c2ccc3c(c2)CCC(=O)N3CC(=O)Nc2cccc(C#N)c2)CC1,.,.,.,-9
O=C(Nc1ccccc1)N1CCN(c2nc(-c3ccccc3)ns2)CC1,9%[15.4 µM],-3%,35µM*,-7
CC(C)CCN1C(=O)c2ccc(C(=O)Nc3ccc(Br)cc3C(=O)O)cc2C1=O,5%,16%,35µM*,-36
O=[N+]([O-])c1c(Nc2ccccc2O)ccc2nonc12,1%[15.4 µM],2%,-17%,-13
C#CCn1cc2c(c1-c1ccccc1)c(=O)n(C)c(=O)n2C,5%,.,.,.
CCc1c(C)nc(SCC(=O)N2CCCCC2CC)[nH]c1=O (stereo unspecified),7%,1%,3%,-4
Cc1cc(C)nc(/N=C(\N)N(Cc2ccccc2)Cc2ccccc2)n1,19%[15.4 µM],-3%,-11%,-2
O=c1c2ccsc2ncn1Cc1ccccc1F,-11%,2%,-4%,2
CC1C=CCC2C(=O)N(c3cccc(C(=O)N4CCN(c5ccc(F)cc5)CC4)c3)C(=O)C12 (stereo unspecified),28µM*,-1%,-12%,-5
O=C(NCCN1CCOCC1)C1CC(=O)N(c2ccc(F)cc2)C1 (stereo unspecified),?,-3%,10%,-11
C=C1C[C@@]23CC[C@H]4[C@@](C)(CCC[C@@]4(C)C(=O)O)[C@@H]2CC[C@]1(O)C3,.,.,.,-7
CC(C)c1ccc(C(=O)N(c2ccccn2)C(C)c2ccco2)cc1 (stereo unspecified),-34%,-3%,-18%,3
O=C(Nc1ccc(Cl)cc1)c1cncs1,6%[15.4 µM],5%,50µM*,-5
Cc1ccc(SCC(=O)OCC(=O)NC2(C#N)CCCCC2)cc1,11%,1%,12%,-3
CC(=O)Nc1cc(C(=O)N2CCCC2)ccc1S(=O)(=O)c1ccc(C)cc1,-34%,6%,-1%,4
CN1CCN(c2ccc(NC(=O)COc3ccccc3[N+](=O)[O-])cc2)CC1,-1%[15.4 µM],-3%,.,15
O=[N+]([O-])c1ccc(NC(=S)NCCc2ccc(Cl)cc2)cc1,1%,-21%,-12%,-75*
O=[N+]([O-])c1cc(-c2nc3nc4ccccc4nc3n2CCc2ccccc2)cc([N+](=O)[O-])c1,-1%[15.4 µM],11%,35µM*,4
Cc1ccc(SCCNC(=O)c2ccc(C)c([N+](=O)[O-])c2)cc1,-45%,-4%,?,-14
Oc1ccc(CNCc2ccc3c(c2)OCO3)c2cccnc12,.,.,.,-8
C[C@H](NC(=O)OC(C)(C)C)c1nnc(SCC(=O)Nc2cccc(Cl)c2)o1,7%,0%,-16%,-15
CCOc1cc2c(cc1/C=C(/C#N)c1ccc(C(=O)O)cc1)OCO2,-1%,0%,35µM*,-15
Cc1ccccc1Oc1cc(-n2ncc(Cl)c(Cl)c2=O)ncn1,16%,-2%,-37%,-90*
Cc1cc(O)ccc1C1(c2ccc(O)cc2C)OC(=O)c2ccccc21,-1%,-9%,16%,-2
SMILES,gsp ag,S-ASM inh,gsp antag,TSHR antagonist
COc1cc(OC)cc(C(=O)NCCN2C(=O)S/C(=C\c3cccs3)C2=O)c1,-65%,-2%,28µM*,-10
COC(=O)c1ccc2c(=O)n(CCCCCC(=O)N3CCN(c4ccccc4)CC3)c(=O)[nH]c2c1,1%,29%,8.9µM*,5
C=CCn1c(SCc2nc3ccccc3c(=O)[nH]2)nc2scc(C3CC3)c2c1=O,-4%[15.4 µM],0%,2%,22
COc1ccccc1NC(=O)N1CCN(c2ccnc3cc(Cl)ccc23)CC1,-3%[15.4 µM],-3%,35µM*,28
CCCC1(C)C(C#N)(C#N)C1(C#N)C#N,.,.,.,-24
COc1ccccc1N1CCN(c2ccnc3cc(Cl)ccc23)CC1,21%,-1%,10%,-15
Cc1noc2ncnc(N3CCN(c4cccc(Cl)c4)CC3)c12,10%,-5%,35µM*,-16
COC(=O)c1cccc(NC(=O)Nc2ccc(Cl)c(Cl)c2)c1,-1%,?,35µM*,-36
CC(Sc1ccc2nnc(-c3ccc(F)cc3)n2n1)C(=O)O (stereo unspecified),?,8%,-1%,4
FC(F)(F)c1ccccc1/C=N/n1c(C2CCCCC2)n[nH]c1=S,-18%,-7%,-7%,-12
CCCc1cc(=O)[nH]c(SCC(=O)Nc2cc(C)on2)n1,?,1%,-1%,27
O=[N+]([O-])c1cc(Br)c(O)c(/C=N/Nc2nnnn2-c2cccc3ccccc23)c1,-52%,31%,?,-75*
O=C(Nc1cccc(S(=O)(=O)C(F)F)c1)c1ccc(Cl)c(S(=O)(=O)N2CCOCC2)c1,11%,-11%,28µM*,-28
CCCC(=O)Nc1nnc(CCc2ccccc2)s1,0%,-1%,-1%,-89*
CC(C)CN1C(=O)c2ccc(C(=O)Nc3ccncc3)cc2C1=O,-65%,3%,28µM*,-46
CS(=O)(=O)c1ccc(-c2csc(N3CCC(C(N)=O)CC3)n2)cc1,.,.,.,26
CC(C)NS(=O)(=O)c1cc(F)ccc1CN1C(=O)c2cccnc2C1=O,13µM*,-1%,-4%,20
CCn1ccc(C(=O)Nc2ccccc2Cl)n1,-30%,4%,50µM*,11
C=CCCC(=O)N1C[C@H]2CON(C)[C@H]2C[C@H]1c1cccc(Br)c1,.,7%,9%,.
COC(=O)c1cc(-c2ccc(NC(C)=O)cc2)nc2ccccc12,?,285%,-13%,-8
O=C(Cn1nnc(-c2cccs2)n1)NCc1cccs1,2%[15.4 µM],0%,12%,-8
Cc1ccc(-c2nc3cc(NC(=O)C(C)C)ccc3o2)cc1,21%,15%,-7%[15.4 µM],1

# Compound activity deposited in PubChem BioAssay by National Center for Advancing Translational Sciences (NCATS).
